In the library only some 31% were active in any assay of this set; here they are far more common.
CYP2C9 inhib – human CYP2C9 inhibition | P11712 | CYP2C9 Supersomes, luciferin-H conversion, luminescence | inhibition, % at 5 µM | 96,000 tested, 20% active | AID 777;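 active = blocking of liver enzyme CYP2C9 beyond about 50% at 5 µM, limit read from the data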
CYP2C19 act – activators of human cytochrome P450 2C19; 96,000 tested, under 10 active; activation factor at 5 µM; P33261; recombinant CYP2C19, luciferin-H EGE luminescence; stronger effect = higher value; 0 = fully inhibited enzyme, 1 = untreated enzyme; AID 1025;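 active = activation factor of at least 2 at 5 µM in the primary screen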;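 also: 0 = wells with 2.5 mM tranylcypromine and 1 = vehicle-only wells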
CYP2C9 act – activators of human CYP2C9; P11712; recombinant CYP2C9, luciferin-H conversion, luminescence; stronger effect = higher value; factor 1 = untreated enzyme, 0 = blocked; activation factor at 5 µM; 96,000 tested, 1.4% active;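 active = activation factor of 2 or more for CYP2C9 at a 5 µM dose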;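 also: 0 = sulfaphenazole-blocked wells and 1 = vehicle-only wells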
CYP2C19 inh – inhibitors of human CYP2C19. P33261. CYP2C19 Supersomes, luciferin-H EGE luminescence, 30 min. inhibition, % at 5 µM. 96,000 tested, 21% active;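 active = CYP2C19 inhibition above a set limit at 5 µM in the primary screen, cut at about 50% in these data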;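 also: plate controls were negative control wells for no effect and 2.5 mM tranylcypromine positive control for full effect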
PLAP activator – human PLAP activation | 96,000 tested, 1.2% active | purified PLAP enzyme, luminescent substrate read-out; stronger effect = higher value | AID 696 | activation fold at 20 µM | P05187; in the data active = activation fold above about 2
Target sequence (P05187 whole entry, looked up): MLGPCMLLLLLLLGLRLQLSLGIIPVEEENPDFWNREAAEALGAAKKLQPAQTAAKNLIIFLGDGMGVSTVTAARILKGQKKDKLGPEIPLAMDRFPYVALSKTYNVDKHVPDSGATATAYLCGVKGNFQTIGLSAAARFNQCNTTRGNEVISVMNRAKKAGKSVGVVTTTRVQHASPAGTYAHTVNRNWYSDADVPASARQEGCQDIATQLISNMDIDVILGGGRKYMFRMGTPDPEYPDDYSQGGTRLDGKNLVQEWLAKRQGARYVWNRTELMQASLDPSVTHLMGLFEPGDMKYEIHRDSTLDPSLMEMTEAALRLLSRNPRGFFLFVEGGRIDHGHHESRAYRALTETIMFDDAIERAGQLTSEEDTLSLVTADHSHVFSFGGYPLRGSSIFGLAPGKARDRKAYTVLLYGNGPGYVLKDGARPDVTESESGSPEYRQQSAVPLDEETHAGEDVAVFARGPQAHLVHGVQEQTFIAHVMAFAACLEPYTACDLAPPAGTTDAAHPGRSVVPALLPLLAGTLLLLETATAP
Starred values were filed as active, the others as inactive.

SMILES | CYP2C9 inhib | CYP2C19 act | CYP2C9 act | CYP2C19 inh | PLAP activator
COC(=O)c1ccc(NC(=O)CN2CCN(c3ccc(Cl)cc3)CC2)cc1 | 4 | 1 | 1 | 4 | 1.1
CN(c1ccc(C(=O)NCCSCc2ccccc2)cc1)S(=O)(=O)c1ccccc1 | 69* | 0.6 | 0.3 | 37 | 0.9
COc1cc(C2C=C(C34CC5CC(CC(C5)C3)C4)NC(=S)N2)cc(OC)c1OC (stereo unspecified) | 54* | 0.5 | 0.5 | 49 | 1.5
CC(C)(C)NC(=O)C(=O)N/N=C/c1cccs1 | 33 | 0.9 | 0.7 | 10 | 0.9
Cc1sc2nc(C3CCCCC3)nc(SCC(=O)N3CC(=O)Nc4ccccc43)c2c1C | 86* | 0.6 | 0.1 | 40 | 0.8
CC(C)c1nc2ccc(NC(=O)C34CC5CC(CC(C5)C3)C4)cc2[nH]1 | 31 | 0.8 | 0.7 | 20 | 2*
O=C(CNC(=O)c1cccs1)OCC(=O)c1ccc2ccccc2c1 | 8 | 0.9 | 0.9 | 7 | 1.1
COc1ccccc1NC(=O)CSc1nnc(CC(=O)Nc2cccc(C(F)(F)F)c2)n1C | -49 | 0.5 | 1.5 | 51* | 0.8
CCOP(=O)(O)c1ccccc1OCCOc1ccccc1P(=O)(O)OCC | -24 | 1.2 | 1.2 | -19 | 1.1
COCCN1C(=O)c2ccccc2C(C(=O)N2CCN(c3ccccc3)CC2)C1c1ccc(F)cc1 (stereo unspecified) | 71* | 0.8 | 0.3 | 18 | 1.7
O=C(CN1CCN(c2ccc(Cl)cc2)CC1)Nc1cccc(F)c1 | 67* | 0.6 | 0.3 | 39 | 1
COCON1C(=O)CN(C(C)=O)C1c1ccc(Cl)cc1Cl (stereo unspecified) | -2 | 0.7 | 1 | 34 | 0.9
CCOc1c2ccc(C(=O)NCc3ccccc3OC)cc2nn1CC | -12 | 1 | 1.1 | 2 | 1
OC1C[N+]2(CCCCC2)C1 | -4 | 1.1 | 1 | -10 | 0.8
O=C(NC1(C(F)(F)F)NC(=O)N(c2ccc(F)c(Cl)c2)C1=O)c1ccncc1 (stereo unspecified) | 98* | 0.2 | 0 | 82* | 1.2
CC(C)CC(NC(=O)C1CCC(C)CC1)C(=O)NCc1ccccn1 (stereo unspecified) | 45 | 0.6 | 0.5 | 36 | 1
COc1cccc(C2CC(c3cccs3)=NN2C(=O)CSC2=NN3CCCC(=O)N=C3S2)c1OC (stereo unspecified) | 83* | 0.2 | 0.2 | 76* | 1.6
CC1CCCCN1C(=O)C12CCC(C)(C(=O)C1)C2(C)C (stereo unspecified) | 0 | 1 | 1 | -2 | 1.3
CCOC(=O)C1=C(CNCc2ccccc2Cl)NC(=O)NC1c1ccc2c(c1)OCO2 (stereo unspecified) | 26 | 0.7 | 0.7 | 28 | 0.9
Cc1ccc(C(=O)NC(=S)Nc2ccc3c(c2)OCCO3)c(C)c1 | -79 | 1 | 1.8 | -4 | 1
Cc1cc2ncn(S(=O)(=O)N(C)C)c2cc1C | 14 | 0.9 | 0.9 | 14 | 0.9
O=C(C(c1ccccc1)c1ccccc1)N1CCN(Cc2ccncc2)CC1 | 88* | 0.6 | 0.1 | 44 | 1.1
CC(C)(C)OC(=O)NCCc1nnc(SCc2c(Cl)cccc2Cl)o1 | 72* | 0.1 | 0.3 | 92* | 1.7
O=C(CN1CCN(c2ccccn2)CC1)Nc1ccc(Cl)c(C(F)(F)F)c1 | 5 | 1 | 0.9 | 4 | 1
COc1cccc(OCCOc2c(OC)cccc2OC)c1 | -82 | 0 | 1.8 | 95* | 1.3
SMILES | CYP2C9 inhib | CYP2C19 act | CYP2C9 act | CYP2C19 inh | PLAP activator
CC(C)=CC(=O)OCC(=O)NC(=O)NC(C)(C)C | 24 | 0.6 | 0.8 | 44 | 0.9
CC1=C(C(=O)OCC(C)C)C(c2ccc(F)cc2)NC(=O)N1 (stereo unspecified) | 29 | 0.1 | 0.7 | 90* | 0.9
COc1c(C)cc(S(=O)(=O)N2CCCC2)c(C)c1C | -64 | 0 | 1.6 | 96* | 1
C=CCn1c(SCCCc2ccccc2)nc2c1c(=O)[nH]c(=O)n2C | 63* | 0.2 | 0.4 | 76* | 1.3
COCc1nc2ccccc2n1Cc1ccc(Br)cc1 | 90* | 0 | 0.1 | 100* | 1
O=C(NNC(=O)c1cccc2ccccc12)c1ccco1 | -44 | 1 | 1.4 | 4 | 1.8
CCCn1nc2cc(C(=O)N(CC)c3ccc(OC)cc3)ccc2c1OCC | 26 | 0.8 | 0.7 | 17 | 0.9
O=C(Nc1nnc(CCc2ccccc2)s1)c1ccco1 | 26 | 0.7 | 0.7 | 27 | 0.9
CC/C(=C\C(=O)c1ccncc1)Nc1ccc(O)cc1 | 41 | 0.1 | 0.6 | 87* | 0.9
O=C(Oc1ccccc1)N1CCN(c2ccc(F)cc2)CC1 | -8 | 0.2 | 1.1 | 85* | 1
c1cncc(-c2nnc(SCc3nc4ccccc4[nH]3)o2)c1 | 39 | 0.3 | 0.6 | 70* | 1.8
CCc1cccc(C)c1NC(=O)C1CCCO1 (stereo unspecified) | 1 | 1 | 1 | 0 | 1
CCC(=O)Nc1ccc2oc(-c3cccc(C)c3)nc2c1 | -23 | 0.2 | 1.2 | 83* | 1.5
COC(=O)c1sc2ccccc2c1-n1cccc1C(=O)C(=O)Nc1ccc(F)cc1 | 100* | 0.7 | 0 | 33 | 1.1
COC(=O)c1nn(-c2ccc(OC)cc2)c(=O)cc1Oc1cccc(Cl)c1 | 0 | 0.9 | 1 | 12 | 1
N#CC1=C2SCN(c3ccccc3)CN2C(=O)CC1c1ccccc1Cl (stereo unspecified) | 61* | 0.7 | 0.4 | 27 | 1
ONC(=Nc1ccccc1)C(=Nc1ccccc1)NO | -2 | 0.7 | 1 | 26 | 1
O=C(NC1CC2CCC1C2)C1CCN(S(=O)(=O)c2ccc(-c3nn[nH]n3)cc2)CC1 (stereo unspecified) | 87* | 1.2 | 0.1 | -17 | 1.2
CC(C)C(NS(=O)(=O)c1cccc2nsnc12)C(=O)NCc1ccc2c(c1)OCO2 (stereo unspecified) | 59* | 0.6 | 0.4 | 44 | 0.9
CCN(CC)CC(C)OC(=O)c1cc(OC)c(OC)c(OC)c1 (stereo unspecified) | 5 | 1.1 | 1 | -8 | 1
CCN(CC)C(=O)CSc1nc2ccc(NC(=O)CSc3nnc(COc4ccccc4C)n3C)cc2s1 | 46 | 0.5 | 0.5 | 48 | 1.2
CC(=O)Nc1cccc(OCC(=O)Nc2ccc(F)cc2)c1 | -33 | 0.3 | 1.3 | 68* | 1
Cc1[nH]n(-c2ccccc2)c(=O)c1/C=N/n1c(C)nc2ccccc2c1=O | 18 | 1.1 | 0.8 | -12 | 1.2
CCc1nn(-c2ccccc2)c(N)c1-c1ccc(OC)c(OC)c1 | -68 | 1 | 1.7 | 3 | 1.1
CCCn1nnc(NC(=O)c2ccc(OCC)c(Cl)c2)n1 | -13 | 0.6 | 1.1 | 41 | 1.1
SMILES | CYP2C9 inhib | CYP2C19 act | CYP2C9 act | CYP2C19 inh | PLAP activator
CCOc1cc(C#N)c(NC(=O)Cn2nnc3ccccc32)cc1OCC | 12 | 1.1 | 0.9 | -8 | 0.9
CC(C)CC(c1nnnn1CC1CCCO1)N1CCN(c2nc3ccccc3s2)CC1 (stereo unspecified) | 18 | 0.7 | 0.8 | 28 | 1.2
COc1ccc(C(=O)NC2CCCCC2)cc1S(=O)(=O)N1CCCC1 | 53* | 0.7 | 0.5 | 31 | 1
COc1ccc(C2Nc3ccccc3C(=O)N2Cc2ccco2)cc1COc1ccc(NC(C)=O)cc1 (stereo unspecified) | 100* | 0.2 | 0 | 85* | 1.7
Cc1ccccc1NC(=O)C1c2cccc[n+]2CC(=O)N1c1c(C)cccc1C (stereo unspecified) | -2 | 1 | 1 | 2 | 1.3
O=C(Cc1cccs1)N1CCC(c2nc3c(nnn3Cc3ccccc3Cl)c(=O)[nH]2)CC1 | 100* | 0.2 | 0 | 79* | 1.3
Cn1c(Cl)c(/C=N/OC(=O)c2ccc(Cl)cc2)c2ccccc21 | -105 | 1.1 | 2.1* | -10 | 1

Compound activity as filed in PubChem.
